PfG6PD inh = PfG6PD (Plasmodium falciparum) enzyme inhibition; PfGluPho enzyme, NADPH resazurin-diaphorase fluorescence; inhibition, % at 20 µM; 350,000 compounds, 0.78% hits;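 active means inhibition reaching at least a set limit at 20 µM in the primary screen, cut at about 59% in these data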
Cardio protect = myocardial damage modulation in H9c2 cells. protection from H2O2 cell death, % at 20 µM. 360,000 compounds, 0.63% hits. H9c2 cardiomyocytes, H2O2 injury protection, ATPLite, 2 h;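 active means compounds giving at least 50% protection of heart cells from peroxide-induced death in the single-dose screen, raw or plate-pattern-corrected value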
FAS-TE inh = blocks the thioesterase domain of human fatty acid synthase | inhibition, % at 15 µM | P49327 | 360,000 compounds, 0.67% hits | recombinant FAS-TE, OMFH fluorogenic substrate, fluorescence endpoint | AID 602261;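 active means compounds whose normalised, plate-corrected inhibition of enzyme fluorescence in the single-dose primary screen is 50% or more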
aDG glyco up = alpha-DG glycosylation activation; AID 624168; Pro5-aDG cells, alpha-DG glycosylation AlphaScreen (IIH6); 0% Pro5, 100% B10-LARGE cell signal; activation, % at 10 µM; 360,000 compounds, 0.22% hits;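 active means activation of at least 8% versus controls, or a plate z-score of at least 8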;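 further: Pro5 are CHO cells carrying HIG-tagged alpha-DG that lacks glycosylation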
CRFR2-BP ag = CRF-BP/CRF-R2 complex agonism | HEK293 CRF-R2/CRF-BP, calcium dye fluorescence (FLIPR); percent of saturating CRF peptide response | activation, % at 13.2 µM | 350,000 compounds, 0.46% hits | AID 588473;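 active means activation of at least 50%, plus an integration ratio under a set limit after plate pattern correction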
CRFR2-BP antag = antagonists of CRF-binding protein/CRF-R2 receptor complex. HEK293 CRF-R2/CRF-BP, CRF-induced calcium fluorescence. inhibition, % at 11.8 µM. 350,000 compounds, 0.59% hits;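 active means inhibition of the ligand-induced calcium signal above about 50% at the single tested concentration, limit read from the data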
FAS-TE conf = confirmation of human fatty acid synthase thioesterase inhibitors; shares compounds with FAS-TE inh; recombinant FAS-TE, OMFH fluorogenic substrate, fluorescence; inhibition, % at 15 µM; 2,300 compounds, 45% hits; AID 624325;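 active means compounds inhibiting the enzyme by at least 50% at 15 µM in any one of the replicates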
A number is an active result. Only some compounds are listed: those with a hit (about 3.2% of all), similar ones and a draw of the others.

Screening CC(=O)Nc1cccc(-c2ccnc3c2CC(C)(C(=O)NCc2ccc(F)c(F)c2)O3)c1 (stereo unspecified) returned Cardio protect inactive, FAS-TE inh inactive and aDG glyco up inactive.
For CC[C@@]12C(=O)N(c3ccc(C)cc3)C(=O)N1[C@H](c1cccc(C)c1)[C@@H]1C(=O)N(Cc3ccccc3)C(=O)[C@@H]12 the results were PfG6PD inh inactive, Cardio protect inactive, FAS-TE inh inactive, aDG glyco up inactive, CRFR2-BP ag inactive and CRFR2-BP antag inactive.
Cc1ccc(-c2csc(NC(=O)c3cc([N+](=O)[O-])ccc3N3CCOCC3)n2)cc1 was read as PfG6PD inh inactive, Cardio protect inactive, FAS-TE inh 71, aDG glyco up inactive, CRFR2-BP ag inactive, CRFR2-BP antag inactive and FAS-TE conf inactive.
`CSc1ccc(S(=O)(=O)NCC(=O)OCC(=O)N2CCCCC2C)cc1[N+](=O)[O-]` (stereo unspecified) gave PfG6PD inh inactive, Cardio protect inactive, FAS-TE inh inactive, aDG glyco up inactive, CRFR2-BP ag inactive and CRFR2-BP antag inactive.
For NC(=O)[C@H]1CC2(CC(c3cccc(NC(=O)CC(c4ccccc4)c4ccccc4)c3)=NO2)CN1C(=O)C(c1ccccc1)c1ccccc1 (stereo partly specified) the results were PfG6PD inh inactive, Cardio protect inactive, FAS-TE inh 67.3, aDG glyco up inactive, CRFR2-BP ag inactive, CRFR2-BP antag inactive and FAS-TE conf inactive.
For Cc1cc(C)c2c(c1)-c1c(ssc1=S)C(C)(C)N2C(=O)CN1C(=O)c2ccccc2C1=O the results were PfG6PD inh inactive, Cardio protect inactive, FAS-TE inh 63, aDG glyco up inactive, CRFR2-BP ag inactive, CRFR2-BP antag inactive and FAS-TE conf inactive.
`CCn1cc(C(=O)NCc2ccc3c(c2)OCO3)c(=O)c2cc(S(=O)(=O)N(C)C)ccc21` gave PfG6PD inh inactive, Cardio protect inactive, FAS-TE inh 57.4, aDG glyco up inactive, CRFR2-BP ag inactive, CRFR2-BP antag inactive and FAS-TE conf 42.1.
Screening Cc1cc(OC(F)F)ccc1NC(=O)Nc1ccc2c(c1)OCO2 returned PfG6PD inh inactive, Cardio protect inactive, FAS-TE inh inactive, aDG glyco up inactive, CRFR2-BP ag inactive and CRFR2-BP antag inactive.
Cc1ccc(NC(=O)c2cc(S(=O)(=O)N(C)C)ccc2N2CCCC2)cc1F was read as PfG6PD inh inactive, Cardio protect inactive, FAS-TE inh 51, aDG glyco up inactive, CRFR2-BP ag inactive, CRFR2-BP antag inactive and FAS-TE conf 58.
CN(C(=O)c1cccc(NC(=O)Cc2ccc(NC(=O)C3CCCN(S(=O)(=O)c4cccc([N+](=O)[O-])c4)C3)cc2)c1)C1CCCCC1 (stereo unspecified) was read as PfG6PD inh inactive, Cardio protect inactive, FAS-TE inh 73, aDG glyco up inactive, CRFR2-BP ag inactive, CRFR2-BP antag inactive and FAS-TE conf inactive.
For CCn1cc(C(=O)NC(C)CCc2ccccc2)c(=O)c2cc(S(=O)(=O)N(C)C)ccc21 (stereo unspecified) the results were PfG6PD inh inactive, Cardio protect inactive, FAS-TE inh 62.8, aDG glyco up inactive, CRFR2-BP ag inactive, CRFR2-BP antag inactive and FAS-TE conf inactive.
For COc1cc(-c2cc(C(=O)Nc3c(Cl)cc(Cl)cc3Cl)c3ccccc3n2)cc(OC)c1OC the results were PfG6PD inh inactive, Cardio protect inactive, FAS-TE inh 56, aDG glyco up inactive, CRFR2-BP ag inactive, CRFR2-BP antag inactive and FAS-TE conf inactive.
O=C(CSc1ccc([N+](=O)[O-])cn1)Nc1cc(C(F)(F)F)ccc1N1CCOCC1 was read as PfG6PD inh inactive, Cardio protect inactive, FAS-TE inh 55.8, aDG glyco up inactive, CRFR2-BP ag inactive, CRFR2-BP antag inactive and FAS-TE conf inactive.
NC(=O)[C@H]1CC2(CC(c3cccc(NC(=O)COc4ccc(Cl)cc4)c3)=NO2)CN1C(=O)CC(c1ccccc1)c1ccccc1 (stereo partly specified) was read as PfG6PD inh inactive, Cardio protect inactive, FAS-TE inh 64, aDG glyco up inactive, CRFR2-BP ag inactive, CRFR2-BP antag inactive and FAS-TE conf inactive.
`Cc1ccc(S(=O)(=O)N2[C@@H](c3ccc(C(C)(C)C)cc3)C(C(=O)O)=CC[C@H]2c2ccc(Cl)c(Cl)c2)cc1` gave PfG6PD inh inactive, Cardio protect inactive, FAS-TE inh 55.1, aDG glyco up inactive, CRFR2-BP ag inactive, CRFR2-BP antag inactive and FAS-TE conf inactive.
For CCCCNC(=O)CCC(=O)Nc1ccc2nc(N3CCC(C)CC3)cc(C)c2c1 the results were PfG6PD inh inactive, Cardio protect inactive, FAS-TE inh 60, aDG glyco up inactive, CRFR2-BP ag inactive, CRFR2-BP antag inactive and FAS-TE conf inactive.
`CN1C(=O)N(C)C(c2cccc([N+](=O)[O-])c2)C2=C1CCCC2=O` (stereo unspecified) gave PfG6PD inh inactive, Cardio protect inactive, FAS-TE inh inactive, aDG glyco up inactive, CRFR2-BP ag inactive and CRFR2-BP antag inactive.
For CC(C)(C)SCCNC(=O)/C=C/c1cccc([N+](=O)[O-])c1 the results were PfG6PD inh inactive, Cardio protect inactive, FAS-TE inh 72.2, aDG glyco up inactive, CRFR2-BP ag inactive, CRFR2-BP antag inactive and FAS-TE conf 62.2.
For COc1cccc(C(Nc2ccccn2)c2c(NC(=O)c3ccco3)sc(C)c2C)c1 (stereo unspecified) the results were PfG6PD inh inactive, Cardio protect inactive, FAS-TE inh 54.3, aDG glyco up inactive, CRFR2-BP ag inactive, CRFR2-BP antag inactive and FAS-TE conf inactive.
Screening CCCN(S(=O)(=O)c1ccccc1F)S(=O)(=O)c1ccccc1Br returned PfG6PD inh inactive, Cardio protect inactive, FAS-TE inh inactive, aDG glyco up inactive, CRFR2-BP ag inactive and CRFR2-BP antag inactive.
For CCc1nc(SCC(=O)Nc2nnc(C(C)C)s2)n[nH]1 the results were PfG6PD inh inactive, Cardio protect inactive, FAS-TE inh inactive, aDG glyco up inactive, CRFR2-BP ag inactive and CRFR2-BP antag inactive.
For Cc1ccc(NC(=O)c2cc([N+](=O)[O-])ccc2N2CCCC2)cc1 the results were PfG6PD inh inactive, Cardio protect inactive, FAS-TE inh 66, aDG glyco up inactive, CRFR2-BP ag inactive, CRFR2-BP antag inactive and FAS-TE conf 42.

Compound activity as filed in PubChem BioAssay.
